In article PMC11062922 (Nature Chemical Biology, 2023):
Read-outs that look alike come from different tables or passages of the source.

How the values were obtained:
Conditions in all cases: read-out: apparent Kd, n = 1
ACVR1 = test system: ACVR1
CLK1 = test system: CLK1
MAP2K1 = test system: MAP2K1
[1] = compound concentrations:100 nM and 1000 nM (sheet 'Lestaurtinib' of Supplementary Table 1),run:Lestaurtinib_02422_R1,Plate:MR006
[2] = compound concentrations:100 nM and 1000 nM (sheet 'Lestaurtinib' of Supplementary Table 1),run:Lestaurtinib_02443_R3,Plate:MR009
[3] = compound concentrations:100 nM and 1000 nM (sheet 'Lestaurtinib' of Supplementary Table 1),run:Lestaurtinib_02572_R1,Plate:MR015
[4] = compound concentrations:100 nM and 1000 nM (sheet 'Lestaurtinib' of Supplementary Table 1),run:Lestaurtinib_02577_R1,Plate:MR016
[5] = compound concentrations:100 nM and 1000 nM (sheet 'Lestaurtinib' of Supplementary Table 1),run:Lestaurtinib_02577_R3,Plate:MR016
[6] = compound concentrations:100 nM and 1000 nM (sheet 'Lestaurtinib' of Supplementary Table 1),run:Lestaurtinib_02584_R3,Plate:MR017
[7] = compound concentrations:100 nM and 1000 nM (sheet 'Lestaurtinib' of Supplementary Table 1),run:Lestaurtinib_02748_R1,Plate:MR024
[8] = compound concentrations:100 nM and 1000 nM (sheet 'Lestaurtinib' of Supplementary Table 1),run:Lestaurtinib_02766_R3,Plate:MR027
[9] = compound concentrations:100 nM and 1000 nM (sheet 'Lestaurtinib' of Supplementary Table 1),run:Lestaurtinib_02896_R1,Plate:MR030
[10] = compound concentrations:100 nM and 1000 nM (sheet 'Lestaurtinib' of Supplementary Table 1),run:Lestaurtinib_02367_R2,Plate:MR003
[11] = compound concentrations:100 nM and 1000 nM (sheet 'Lestaurtinib' of Supplementary Table 1),run:Lestaurtinib_02438_R3,Plate:MR008
[12] = compound concentrations:100 nM and 1000 nM (sheet 'Lestaurtinib' of Supplementary Table 1),run:Lestaurtinib_02443_R1,Plate:MR009
[13] = compound concentrations:100 nM and 1000 nM (sheet 'Lestaurtinib' of Supplementary Table 1),run:Lestaurtinib_02443_R2,Plate:MR009
[14] = compound concentrations:100 nM and 1000 nM (sheet 'Lestaurtinib' of Supplementary Table 1),run:Lestaurtinib_02473_R1,Plate:MR010
[15] = compound concentrations:100 nM and 1000 nM (sheet 'Lestaurtinib' of Supplementary Table 1),run:Lestaurtinib_02473_R2,Plate:MR010
[16] = compound concentrations:100 nM and 1000 nM (sheet 'Lestaurtinib' of Supplementary Table 1),run:Lestaurtinib_02566_R1,Plate:MR014
[17] = compound concentrations:100 nM and 1000 nM (sheet 'Lestaurtinib' of Supplementary Table 1),run:Lestaurtinib_02724_R2,Plate:MR021
[18] = compound concentrations:100 nM and 1000 nM (sheet 'Lestaurtinib' of Supplementary Table 1),run:Lestaurtinib_02724_R3,Plate:MR021
[19] = compound concentrations:100 nM and 1000 nM (sheet 'Lestaurtinib' of Supplementary Table 1),run:Lestaurtinib_02741_R1,Plate:MR023

Lestaurtinib
potency estimated from few doses (ACVR1; compound concentrations:100 nM and 1000 nM (sheet 'Lestaurtinib' of Supplementary Table 1),run:Lestaurtinib_02339_R2,Plate:MR001): 1510 nM
potency estimated from few doses (ACVR1; compound concentrations:100 nM and 1000 nM (sheet 'Lestaurtinib' of Supplementary Table 1),run:Lestaurtinib_02407_R1,Plate:MR005): 1540 nM
potency estimated from few doses (ACVR1; [1]): 1350 nM
potency estimated from few doses (ACVR1; [2]): 946 nM
potency estimated from few doses (ACVR1; compound concentrations:100 nM and 1000 nM (sheet 'Lestaurtinib' of Supplementary Table 1),run:Lestaurtinib_02473_R3,Plate:MR010): 958 nM
potency estimated from few doses (ACVR1; [3]): 671 nM
potency estimated from few doses (ACVR1; [4]): 1530 nM
potency estimated from few doses (ACVR1; [5]): 1360 nM
potency estimated from few doses (ACVR1; [6]): 1580 nM
potency estimated from few doses (ACVR1; [7]): 1460 nM
potency estimated from few doses (ACVR1; [8]): 1420 nM
potency estimated from few doses (ACVR1; [9]): 1240 nM
potency estimated from few doses (CLK1; compound concentrations:100 nM and 1000 nM (sheet 'Lestaurtinib' of Supplementary Table 1),run:Lestaurtinib_02364_R1,Plate:MR002): 130 nM
potency estimated from few doses (CLK1; compound concentrations:100 nM and 1000 nM (sheet 'Lestaurtinib' of Supplementary Table 1),run:Lestaurtinib_02364_R3,Plate:MR002): 175 nM
potency estimated from few doses (CLK1; [10]): 153 nM
potency estimated from few doses (CLK1; compound concentrations:100 nM and 1000 nM (sheet 'Lestaurtinib' of Supplementary Table 1),run:Lestaurtinib_02367_R3,Plate:MR003): 240 nM
potency estimated from few doses (CLK1; compound concentrations:100 nM and 1000 nM (sheet 'Lestaurtinib' of Supplementary Table 1),run:Lestaurtinib_02407_R3,Plate:MR005): 176 nM
potency estimated from few doses (CLK1; [1]): 88.2 nM
potency estimated from few doses (CLK1; compound concentrations:100 nM and 1000 nM (sheet 'Lestaurtinib' of Supplementary Table 1),run:Lestaurtinib_02422_R2,Plate:MR006): 4.49 nM
potency estimated from few doses (CLK1; compound concentrations:100 nM and 1000 nM (sheet 'Lestaurtinib' of Supplementary Table 1),run:Lestaurtinib_02422_R3,Plate:MR006): 115 nM
potency estimated from few doses (CLK1; compound concentrations:100 nM and 1000 nM (sheet 'Lestaurtinib' of Supplementary Table 1),run:Lestaurtinib_02437_R1,Plate:MR007): 132 nM
potency estimated from few doses (CLK1; compound concentrations:100 nM and 1000 nM (sheet 'Lestaurtinib' of Supplementary Table 1),run:Lestaurtinib_02437_R2,Plate:MR007): 160 nM
potency estimated from few doses (CLK1; [11]): 124 nM
potency estimated from few doses (CLK1; [12]): 154 nM
potency estimated from few doses (CLK1; [13]): 115 nM
potency estimated from few doses (CLK1; [2]): 133 nM
potency estimated from few doses (CLK1; [14]): 93.7 nM
potency estimated from few doses (CLK1; [15]): 131 nM
potency estimated from few doses (CLK1; compound concentrations:100 nM and 1000 nM (sheet 'Lestaurtinib' of Supplementary Table 1),run:Lestaurtinib_02482_R3,Plate:MR011): 170 nM
potency estimated from few doses (CLK1; compound concentrations:100 nM and 1000 nM (sheet 'Lestaurtinib' of Supplementary Table 1),run:Lestaurtinib_02487_R2,Plate:MR012): 196 nM
potency estimated from few doses (CLK1; compound concentrations:100 nM and 1000 nM (sheet 'Lestaurtinib' of Supplementary Table 1),run:Lestaurtinib_02496_R3,Plate:MR013): 84.6 nM
potency estimated from few doses (CLK1; [16]): 131 nM
potency estimated from few doses (CLK1; compound concentrations:100 nM and 1000 nM (sheet 'Lestaurtinib' of Supplementary Table 1),run:Lestaurtinib_02566_R3,Plate:MR014): 151 nM
potency estimated from few doses (CLK1; [3]): 130 nM
potency estimated from few doses (CLK1; compound concentrations:100 nM and 1000 nM (sheet 'Lestaurtinib' of Supplementary Table 1),run:Lestaurtinib_02572_R2,Plate:MR015): 137 nM
potency estimated from few doses (CLK1; [4]): 206 nM
potency estimated from few doses (CLK1; [6]): 202 nM
potency estimated from few doses (CLK1; compound concentrations:100 nM and 1000 nM (sheet 'Lestaurtinib' of Supplementary Table 1),run:Lestaurtinib_02601_R2,Plate:MR018): 232 nM
potency estimated from few doses (CLK1; compound concentrations:100 nM and 1000 nM (sheet 'Lestaurtinib' of Supplementary Table 1),run:Lestaurtinib_02606_R2,Plate:MR019): 69.6 nM
potency estimated from few doses (CLK1; compound concentrations:100 nM and 1000 nM (sheet 'Lestaurtinib' of Supplementary Table 1),run:Lestaurtinib_02606_R3,Plate:MR019): 167 nM
potency estimated from few doses (CLK1; compound concentrations:100 nM and 1000 nM (sheet 'Lestaurtinib' of Supplementary Table 1),run:Lestaurtinib_02624_R1,Plate:MR020): 235 nM
potency estimated from few doses (CLK1; compound concentrations:100 nM and 1000 nM (sheet 'Lestaurtinib' of Supplementary Table 1),run:Lestaurtinib_02624_R2,Plate:MR020): 113 nM
potency estimated from few doses (CLK1; compound concentrations:100 nM and 1000 nM (sheet 'Lestaurtinib' of Supplementary Table 1),run:Lestaurtinib_02624_R3,Plate:MR020): 160 nM
potency estimated from few doses (CLK1; [17]): 179 nM
potency estimated from few doses (CLK1; [18]): 163 nM
potency estimated from few doses (CLK1; [19]): 211 nM
potency estimated from few doses (CLK1; [7]): 237 nM
potency estimated from few doses (CLK1; compound concentrations:100 nM and 1000 nM (sheet 'Lestaurtinib' of Supplementary Table 1),run:Lestaurtinib_02752_R1,Plate:MR025): 146 nM
potency estimated from few doses (CLK1; compound concentrations:100 nM and 1000 nM (sheet 'Lestaurtinib' of Supplementary Table 1),run:Lestaurtinib_02765_R1,Plate:MR026): 278 nM
potency estimated from few doses (CLK1; compound concentrations:100 nM and 1000 nM (sheet 'Lestaurtinib' of Supplementary Table 1),run:Lestaurtinib_02765_R3,Plate:MR026): 244 nM
potency estimated from few doses (CLK1; compound concentrations:100 nM and 1000 nM (sheet 'Lestaurtinib' of Supplementary Table 1),run:Lestaurtinib_02766_R1,Plate:MR027): 143 nM
potency estimated from few doses (CLK1; [8]): 154 nM
potency estimated from few doses (CLK1; compound concentrations:100 nM and 1000 nM (sheet 'Lestaurtinib' of Supplementary Table 1),run:Lestaurtinib_02768_R2,Plate:MR028): 141 nM
potency estimated from few doses (CLK1; compound concentrations:100 nM and 1000 nM (sheet 'Lestaurtinib' of Supplementary Table 1),run:Lestaurtinib_02768_R3,Plate:MR028): 135 nM
potency estimated from few doses (CLK1; compound concentrations:100 nM and 1000 nM (sheet 'Lestaurtinib' of Supplementary Table 1),run:Lestaurtinib_02795_R1,Plate:MR022): 93.8 nM
potency estimated from few doses (CLK1; compound concentrations:100 nM and 1000 nM (sheet 'Lestaurtinib' of Supplementary Table 1),run:Lestaurtinib_02802_R3,Plate:MR029): 22.2 nM
potency estimated from few doses (CLK1; [9]): 136 nM
potency estimated from few doses (CLK1; compound concentrations:100 nM and 1000 nM (sheet 'Lestaurtinib' of Supplementary Table 1),run:Lestaurtinib_02896_R2,Plate:MR030): 82.8 nM
potency estimated from few doses (CLK1; compound concentrations:100 nM and 1000 nM (sheet 'Lestaurtinib' of Supplementary Table 1),run:Lestaurtinib_03172_R3,Plate:MR031): 134 nM
potency estimated from few doses (CLK1; compound concentrations:100 nM and 1000 nM (sheet 'Lestaurtinib' of Supplementary Table 1),run:Lestaurtinib_03252_R1,Plate:MR032): 130 nM
potency estimated from few doses (CLK1; compound concentrations:100 nM and 1000 nM (sheet 'Lestaurtinib' of Supplementary Table 1),run:Lestaurtinib_03252_R2,Plate:MR032): 25.4 nM
potency estimated from few doses (CLK1; compound concentrations:100 nM and 1000 nM (sheet 'Lestaurtinib' of Supplementary Table 1),run:Lestaurtinib_03260_R2,Plate:MR033): 248 nM
potency estimated from few doses (MAP2K1; compound concentrations:100 nM and 1000 nM (sheet 'Lestaurtinib' of Supplementary Table 1),run:Lestaurtinib_02339_R1,Plate:MR001): 2070 nM
potency estimated from few doses (MAP2K1; compound concentrations:100 nM and 1000 nM (sheet 'Lestaurtinib' of Supplementary Table 1),run:Lestaurtinib_02367_R1,Plate:MR003): 825 nM
potency estimated from few doses (MAP2K1; [10]): 1420 nM
potency estimated from few doses (MAP2K1; compound concentrations:100 nM and 1000 nM (sheet 'Lestaurtinib' of Supplementary Table 1),run:Lestaurtinib_02381_R1,Plate:MR004): 579 nM
potency estimated from few doses (MAP2K1; compound concentrations:100 nM and 1000 nM (sheet 'Lestaurtinib' of Supplementary Table 1),run:Lestaurtinib_02381_R2,Plate:MR004): 1760 nM
potency estimated from few doses (MAP2K1; compound concentrations:100 nM and 1000 nM (sheet 'Lestaurtinib' of Supplementary Table 1),run:Lestaurtinib_02381_R3,Plate:MR004): 2000 nM
potency estimated from few doses (MAP2K1; [1]): 1620 nM
potency estimated from few doses (MAP2K1; compound concentrations:100 nM and 1000 nM (sheet 'Lestaurtinib' of Supplementary Table 1),run:Lestaurtinib_02438_R2,Plate:MR008): 1630 nM
potency estimated from few doses (MAP2K1; [11]): 1400 nM
potency estimated from few doses (MAP2K1; [12]): 1540 nM
potency estimated from few doses (MAP2K1; [13]): 1360 nM
potency estimated from few doses (MAP2K1; [14]): 1690 nM
potency estimated from few doses (MAP2K1; [15]): 1430 nM
potency estimated from few doses (MAP2K1; [16]): 656 nM
potency estimated from few doses (MAP2K1; [3]): 1430 nM
potency estimated from few doses (MAP2K1; [5]): 1750 nM
potency estimated from few doses (MAP2K1; compound concentrations:100 nM and 1000 nM (sheet 'Lestaurtinib' of Supplementary Table 1),run:Lestaurtinib_02584_R2,Plate:MR017): 1720 nM
potency estimated from few doses (MAP2K1; [6]): 1990 nM
potency estimated from few doses (MAP2K1; compound concentrations:100 nM and 1000 nM (sheet 'Lestaurtinib' of Supplementary Table 1),run:Lestaurtinib_02601_R1,Plate:MR018): 876 nM
potency estimated from few doses (MAP2K1; compound concentrations:100 nM and 1000 nM (sheet 'Lestaurtinib' of Supplementary Table 1),run:Lestaurtinib_02606_R1,Plate:MR019): 884 nM
potency estimated from few doses (MAP2K1; compound concentrations:100 nM and 1000 nM (sheet 'Lestaurtinib' of Supplementary Table 1),run:Lestaurtinib_02724_R1,Plate:MR021): 1600 nM
potency estimated from few doses (MAP2K1; [17]): 2070 nM
potency estimated from few doses (MAP2K1; [18]): 1610 nM
potency estimated from few doses (MAP2K1; [19]): 2060 nM
